Laboratory results from the supplement of paper PMC12024424.
Counter-ions that a name gives are not always drawn.

system: Staphylococcus aureus Sa2 (MRSA, cystic fibrosis isolate); assay: growth reduction vs untreated control (viable cell count); higher = stronger antibacterial activity; extreme values may be limits of the assay; details: 0.1 mM; 24 h
Method: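 Single-dose screen of the MedChem Express Drug Repurposing Library (0.1 mM, 1% DMSO) against planktonic MRSA S. aureus Sa2 (CF isolate) in TSB in 96-well plates, 37 °C aerobic, 24 h. Assays were run in triplicate and repeated twice.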

SMILES | growth reduction
CC(OC(=O)NCC1(CC(=O)O)CCCCC1)OC(=O)C(C)C (stereo not given) [Gabapentin enacarbil] | 93%
COC1=C(OC)C(=O)C(CCCCCCCCCC[P+](c2ccccc2)(c2ccccc2)c2ccccc2)=C(C)C1=O [Mitoquinone (mesylate)] | 100%
N=C(N)c1ccc(OCCCCCOc2ccc(C(=N)N)cc2)cc1 [Pentamidine (isethionate)] | 100%
NC(N)=NC(=O)c1nc(Cl)c(N2CCCCCC2)nc1N [5-(N,N-Hexamethylene)-amiloride] | 100%
N[C@@H]1CC[C@@H](c2ccc(Cl)c(Cl)c2)c2ccccc21 [Dasotraline (hydrochloride)] | 100%
O=C(O)CCCc1cc2cc(Cl)ccc2n1S(=O)(=O)c1ccc2ncsc2c1 [Lanifibranor] | 99%
CNC(=O)c1ccc(Nc2ncc(C(F)(F)F)c(NCc3nccnc3N(C)S(C)(=O)=O)n2)cc1 [Defactinib] | 95%
COC(=O)C1=C(C)NC(C)=C(C(=O)OC(C)C)C1c1cccc2nonc12 (stereo not given) [Isradipine] | 100%
Clc1ccc(CCC(Cn2ccnc2)Sc2c(Cl)cccc2Cl)cc1 (stereo not given) [Butoconazole (nitrate)] | 100%
C=CC(=O)N1CC[C@@H](Oc2nc(Nc3ccc(N4CCC(N5CCN(C)CC5)CC4)cc3)c(C(N)=O)nc2CC)C1 [Naquotinib (mesylate)] | 100%
C[C@H](Nc1cc(-c2cnn(C)c2)cc(Nc2cnccn2)n1)c1ccc(F)cc1 [Ilginatinib] | 94%
COc1cc(C(=O)O)ccc1NC(=O)[C@@H]1N[C@@H](CC(C)(C)C)[C@](C#N)(c2ccc(Cl)cc2F)[C@H]1c1cccc(Cl)c1F [Idasanutlin] | 100%
C=CC(=O)Nc1cc(Nc2nccc(-c3cn(C)c4ccccc34)n2)c(OC)cc1N(C)CCN(C)C [Osimertinib (dimesylate)] | 100%
CC(=O)Oc1cc(C)c(OC(C)=O)c2ccccc12 [Vitamin K4] | 97%
CC(=O)c1cc2c(o1)C(=O)c1ccccc1C2=O [Napabucasin] | 100%
Cc1cc(C2CCCCC2)n(O)c(=O)c1 [Ciclopirox] | 100%
COc1cccc(-c2ccc(NC(=O)C3=C(C(=O)O)CCC3)c(F)c2)c1 [Vidofludimus] | 99%
Cc1ccc(C(=O)Nc2ccc(CN3CCN(C)CC3)c(C(F)(F)F)c2)cc1C#Cc1cnc2[nH]ncc2c1 | 100%
Clc1ccccc1C(c1ccccc1)(c1ccccc1)n1ccnc1 [Clotrimazole] | 100%
O=C(O)Cc1cc(I)c(Oc2ccc(O)c(I)c2)c(I)c1 [Tiratricol] | 100%

SMILES | growth reduction
O=C(O)c1ccc2nc(-c3cc(Cl)cc(Cl)c3)oc2c1 [Tafamidis meglumine] | 98%
CCOc1cc(CC(=O)N[C@@H](CC(C)C)c2ccccc2N2CCCCC2)ccc1C(=O)O [Repaglinide] | 100%
Cc1c(C)c2c(c(C)c1O)CCC(C)(COc1ccc(CC3SC(=O)NC3=O)cc1)O2 (stereo not given) [Troglitazone] | 100%
C#C[C@]1(O)CC[C@H]2[C@@H]3CCc4cc(OC)ccc4[C@H]3CC[C@@]21C [Mestranol] | 93%
NC(=O)[C@@H]1CC[C@@H]2CN1C(=O)N2OS(=O)(=O)O [Avibactam (sodium)] | 97%
CCN(CC)CC#CCOC(=O)C(O)(c1ccccc1)C1CCCCC1 (stereo not given) [Oxybutynin (chloride)] | 91%
O=C(O)c1ccc2nc(-c3cc(Cl)cc(Cl)c3)oc2c1 [Tafamidis] | 100%
C=CCNc1c(O)cc2c(O)c1C[C@@H](C)C[C@H](OC)[C@H](O)[C@@H](C)/C=C(\C)[C@H](OC(N)=O)[C@@H](OC)/C=C\C=C(/C)C(=O)N2 [Retaspimycin (Hydrochloride)] | 100%
CCCCCOc1ccccc1/C(=C\SC)n1ccnc1 [Neticonazole (hydrochloride)] | 100%
CCOc1nc2cccc(C(=O)OC(C)OC(=O)OC3CCCCC3)c2n1Cc1ccc(-c2ccccc2-c2nn[nH]n2)cc1 (stereo not given) [Candesartan Cilexetil] | 100%
CC/C(=C(/CC)c1ccc(O)cc1)c1ccc(O)cc1 [Diethylstilbestrol] | 100%
CC1(S(=O)(=O)O)CC(=O)c2ccccc2C1=O (stereo not given) [Menadione bisulfite (sodium)] | 100%
CC(C)C[C@@H](C(=O)N[C@H](C(=O)OC1CCCC1)c1ccccc1)[C@H](O)C(=O)NO [Tosedostat] | 100%
Cc1ccc(NC(=O)c2ccc(CN3CCN(C)CC3)cc2)cc1Nc1nc(-c2cccnc2)cs1 [Masitinib (mesylate)] | 100%
O=[N+]([O-])c1ccc(O)c2ncccc12 [Nitroxoline] | 100%
OCCN1CCN(CC/C=C2/c3ccccc3Sc3ccc(Cl)cc32)CC1 [Zuclopenthixol] | 100%
Cn1cc(-c2ccncc2)c(-c2ccc(OCc3ccc4ccccc4n3)cc2)n1 [Mardepodect] | 93%
Cn1c(O)c(C2=c3ccccc3=NC2=O)c2ccccc21 [Meisoindigo] | 100%
Nc1ccc(S(=O)(=O)Nc2cnc3c(Cl)cccc3n2)cc1 [Chloroquinoxaline sulfonamide] | 99%
Oc1ccc2c(c1)CC[C@H](c1ccccc1)[C@@H]2c1ccc(OCCN2CCCC2)cc1 [Lasofoxifene (Tartrate)] | 100%
